Here are results for 19 molecules from PubChem BioAssay.

Assay [1] is described as follows: stimulators of insulin release from INS-1E, primary screen, cell-based, 5 mM glucose, NPC library (AID 1117329;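 active = compound raises insulin release from rat beta cells at 5 mM glucose, no numeric limit stated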; also: reference of the scale not given here). Conditions: rat INS-1E insulin secretion, at 10 µM, stronger effect = higher value.
Assay [2] is described as follows: growth inhibition of GSK3B-pretreated HCT116 cells – cell-based, CellTiter-Glo, 0.2 to 20 µM (AID 1117336). The following applies: HCT116 viability after GSK3B inhibitor, at 20 µM, stronger effect = higher value. (In general: ATP-based viability assays read luminescence as a measure of living cells.)
The nature of assay [3]: inhibition of endothelial tube formation, primary screen, imaging, VEGF stimulated, CD31 staining, tube area, NPC library (AID 1117340;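 active = compound that reduces growth-factor-driven endothelial tube area in a mixed cell culture, no cutoff stated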). The following applies: VEGF-stimulated ADSC/ECFC co-culture, at 10 µM, stronger effect = higher value.
Assay [4] can be described thus: GLP1 release stimulators, primary, NCI-H716, NPC library (AID 1117341;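 active = compound raises GLP1 secretion from the human gut endocrine cells, with no numeric limit stated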; also: reference of the scale not given here). The following applies: NCI-H716 cells, at 10 µM, stronger effect = higher value.
Assay [5] is described as follows: HCT116 colon cancer cell growth inhibition, primary screen, CellTiter-Glo luminescence, NPC library (AID 1117342;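 active = compounds that lower survival of HCT116 colon cancer cells in the luminescence readout, no numeric limit stated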). The following applies: at 20 µM (top of the series).
Assay [6] can be described thus: reduced SW480 viability measured with CellTiter-Glo, NPC library, primary (AID 1117343;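 active = compounds that lower viability of the colon cancer cells in the luminescence readout, with no numeric limit stated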). Conditions: CellTiter-Glo luminescence; at 20 µM (top of the series).
Assay [7] can be described thus: NPC library primary testing for decreased DLD-1 cell viability via CellTiter-Glo (AID 1117346;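 active = compounds that lower survival of DLD-1 colon cancer cells in the luminescence readout, no cutoff given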). Conditions: DLD-1 viability, CellTiter-Glo luminescence; at 20 µM (top of the series).

A number with no mark means an inactive call. Calls of active or inactive are those of the source.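 The calls were made as follows, unless noted: active = compounds lowering colon cancer cell viability after pretreatment blocking the GSK3B kinase; inactive = the rest.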

For `CC(=O)[C@]1(O)Cc2c(O)c3c(c(O)c2[C@@H](O[C@H]2C[C@H](N)[C@H](O)[C@H](C)O2)C1)C(=O)c1ccccc1C3=O`, the insulin secretion stimulation in assay [1] was -1.8%. Also, the viability decrease in assay [2] is 84% (active). Moreover, the tube area decrease in assay [3] was 85.6% (active). Further, the GLP1 secretion stimulation in assay [4] was -0.2%. The inhibition of viability in assay [5] was 68.9% (active). The figures for the viability decrease (inhibition) in assay [6] and in assay [7] were 84.7% (active) and 85.5% (active), respectively.

Turning to `COc1cc(C)nc(-n2nc(C)cc2OC)n1`, the insulin secretion stimulation in assay [1] was 2.5%. Further, in assay [2], the viability decrease was -5%. In addition, in assay [3], the tube area decrease is 24.2%. For the same molecule, the GLP1 secretion stimulation in assay [4] was -5.7%. Further, the inhibition of viability in assay [5] was -10.1%. Besides, the viability decrease (inhibition) was 1.8% in assay [6] and -17.2% in assay [7].

As to `C[C@@H]1C[C@H]2[C@@H]3C[C@H](F)C4=CC(=O)C(Cl)=C[C@]4(C)[C@@]3(F)[C@@H](O)C[C@]2(C)[C@@]1(O)C(=O)CO`, in assay [1], the insulin secretion stimulation is -0.6%. Moreover, in assay [2], the viability decrease was 6.2%. Moreover, the tube area decrease in assay [3] was -1.8%. For the same molecule, the GLP1 secretion stimulation in assay [4] is 4.6%. The inhibition of viability in assay [5] is 33.1%. Besides, the figures for the viability decrease (inhibition) in assay [6] and in assay [7] were 12% and 8.3%, respectively.

As for `Cc1nc2n(c(=O)c1CCN1CCC(c3noc4cc(F)ccc34)CC1)CCCC2`, the insulin secretion stimulation in assay [1] was 2.5%. Further, the viability decrease in assay [2] was 5.9%. Moreover, in assay [3], the tube area decrease is 24.9%. Also, in assay [4], the GLP1 secretion stimulation was 2.3%. In assay [5], the inhibition of viability is 24.2%. The viability decrease (inhibition) in assay [6] is 41.5%; in assay [7] it was 10.7%.

For `COC(=O)CCc1ccc(OCC(O)CNC(C)C)cc1` (stereo not drawn), the insulin secretion stimulation in assay [1] is 6.9%. Moreover, the viability decrease in assay [2] is -7.2%. Moreover, the tube area decrease in assay [3] was -8.1%. For the same molecule, the GLP1 secretion stimulation in assay [4] is -0.5%. Moreover, the inhibition of viability in assay [5] is 18.6%. Moreover, the figures for the viability decrease (inhibition) in assay [6] and in assay [7] were 39.7% and 16.8%, respectively.

Take `Clc1ccc2c(c1)CCc1cccnc1C2=C1CCNCC1`: in assay [1], the insulin secretion stimulation is 37.7% (active). Moreover, the viability decrease in assay [2] is 50.4% (active). For the same molecule, the tube area decrease in assay [3] is 9.9%. The GLP1 secretion stimulation in assay [4] was 21.1% (active). Moreover, the inhibition of viability in assay [5] is 55.5% (active). Further, the viability decrease (inhibition) was 97.8% (active) in assay [6] and 30% in assay [7].

`CCN1CCC[C@H]1CNC(=O)c1c(O)c(Cl)cc(Cl)c1OC`: the insulin secretion stimulation in assay [1] was -0.9%. In assay [2], the viability decrease was -21%. For the same molecule, in assay [3], the tube area decrease is -4.8%. The GLP1 secretion stimulation in assay [4] is 2.2%. In assay [5], the inhibition of viability was 9.13%. For the same molecule, the viability decrease (inhibition) in assay [6] is -26.4%; in assay [7] it was -11.6%.

For the molecule `CCN1CCCC1CNC(=O)c1cc(S(=O)(=O)CC)c(N)cc1OC` (stereo not drawn), the insulin secretion stimulation in assay [1] is 0%. In assay [2], the viability decrease is -1.8%. Besides, in assay [3], the tube area decrease is -11.8%. Also, the GLP1 secretion stimulation in assay [4] is -4.7%. Moreover, the inhibition of viability in assay [5] was -1.4%. Further, the figures for the viability decrease (inhibition) in assay [6] and in assay [7] were 1.7% and -1.4%, respectively.

As to `Cc1c(O)cccc1C(=O)N[C@@H](CSc1ccccc1)[C@H](O)CN1C[C@H]2CCCC[C@H]2C[C@H]1C(=O)NC(C)(C)C`, in assay [1], the insulin secretion stimulation is 2.3%. Besides, the viability decrease in assay [2] is 117% (active). For the same molecule, the tube area decrease in assay [3] is 67.1% (active). Besides, in assay [4], the GLP1 secretion stimulation is 7.9%. Also, in assay [5], the inhibition of viability is 124% (active). The viability decrease (inhibition) in assay [6] is 158% (active); in assay [7], 100% (active).

For the molecule `CC(C)(C)C(O)/C=C/c1ccc2c(c1)OCO2` (stereo not drawn), the insulin secretion stimulation in assay [1] is -1.1%. The viability decrease in assay [2] is -4.45%. In addition, the tube area decrease in assay [3] was -6.4%. In addition, the GLP1 secretion stimulation in assay [4] was 1.9%. The inhibition of viability in assay [5] was 11.7%. Further, the viability decrease (inhibition) in assay [6] was -0.9%; in assay [7], -1.3%.

For `CN(CCOc1ccc(NS(C)(=O)=O)cc1)CCc1ccc(NS(C)(=O)=O)cc1`, in assay [1], the insulin secretion stimulation is 1.25%. The viability decrease in assay [2] is 12.3%. Moreover, in assay [3], the tube area decrease is 3.3% (active). In addition, the GLP1 secretion stimulation in assay [4] was 0.3%. For the same molecule, the inhibition of viability in assay [5] was 11.9%. The viability decrease (inhibition) in assay [6] was 13%; in assay [7], -6.9%.

For the molecule `C[C@H]1COc2c(C3(N)CC3)c(F)cc3c(=O)c(C(=O)O)cn1c23`, the insulin secretion stimulation in assay [1] was -0.9%. The viability decrease in assay [2] was -4.4%. Also, the tube area decrease in assay [3] was 2.8%. Further, the GLP1 secretion stimulation in assay [4] was 4.2%. For the same molecule, the inhibition of viability in assay [5] is -19.1%. The viability decrease (inhibition) in assay [6] is 43.9%; in assay [7], 24.9%.

In the case of `COc1cc(-c2ccc(=O)[nH]n2)ccc1OC(F)F`, the insulin secretion stimulation in assay [1] was 0.6%. Besides, the viability decrease in assay [2] is -6.05%. Further, the tube area decrease in assay [3] was 99.9% (active). Also, the GLP1 secretion stimulation in assay [4] was 11.6%. The inhibition of viability in assay [5] is -6.7%. Also, the viability decrease (inhibition) is 11.4% in assay [6] and 4.45% in assay [7].

In the case of `CN1CCCCC1CCN1c2ccccc2Sc2ccc(S(C)=O)cc21` (stereo not drawn), the insulin secretion stimulation in assay [1] is 15.2%. In assay [2], the viability decrease was 51% (active). Moreover, the tube area decrease in assay [3] is 16.9%. Besides, the GLP1 secretion stimulation in assay [4] is 12.7%. Further, the inhibition of viability in assay [5] is 36.7% (active). Further, the viability decrease (inhibition) in assay [6] is 31.7%; in assay [7], 9.3%.

For `CC1=C(C)C(=O)C(C(CCCCCC(=O)O)c2ccccc2)=C(C)C1=O` (stereo not drawn), the insulin secretion stimulation in assay [1] is -0.1%. The viability decrease in assay [2] was 20.4%. In addition, the tube area decrease in assay [3] is -6.8%. The GLP1 secretion stimulation in assay [4] was 4%. For the same molecule, the inhibition of viability in assay [5] was -4.2%. Further, the viability decrease (inhibition) in assay [6] is -12.9%; in assay [7], -13.3%.

Take `CC(C)(C#N)c1cc(Cn2cncn2)cc(C(C)(C)C#N)c1`: the insulin secretion stimulation in assay [1] was 2.3%. Further, in assay [2], the viability decrease was -0.4%. For the same molecule, the tube area decrease in assay [3] is -11.4%. In addition, the GLP1 secretion stimulation in assay [4] was 2.1%. Moreover, in assay [5], the inhibition of viability is -5.9%. Further, the viability decrease (inhibition) in assay [6] is 45.5%; in assay [7], 0.55%.

With `Cc1ncc([N+](=O)[O-])n1CC(O)CCl` (stereo not drawn), in assay [1], the insulin secretion stimulation is -1.6%. Also, the viability decrease in assay [2] is -3.65%. The tube area decrease in assay [3] is -4.9%. Further, the GLP1 secretion stimulation in assay [4] is -0.1%. Moreover, the inhibition of viability in assay [5] is 0.2%. In addition, the results for the viability decrease (inhibition) in assay [6] and in assay [7] were -45.6% and -4.95%, respectively.

Turning to `C[C@@H]1CN(c2c(F)c(N)c3c(=O)c(C(=O)O)cn(C4CC4)c3c2F)C[C@H](C)N1`, in assay [1], the insulin secretion stimulation was 2.1%. For the same molecule, the viability decrease in assay [2] is 13.2%. For the same molecule, the tube area decrease in assay [3] is -14.6%. Further, in assay [4], the GLP1 secretion stimulation was 0.3%. Also, the inhibition of viability in assay [5] is 23.4%. The viability decrease (inhibition) in assay [6] is -0.6%; in assay [7], -18.8%.

Take `CC(N)C12CC3CC(CC(C3)C1)C2` (stereo not drawn): in assay [1], the insulin secretion stimulation is 11%. In addition, in assay [2], the viability decrease was -3.4%. In assay [3], the tube area decrease was 15.2%. For the same molecule, in assay [4], the GLP1 secretion stimulation was -0.1%. In addition, the inhibition of viability in assay [5] is 7.6%. In addition, the viability decrease (inhibition) in assay [6] is 60.8% (active); in assay [7], 6.65%.
